Source: the supplement of paper PMC10646978
± gives the standard deviation.

How the values were obtained:
Details in all cases: modulator concentration 10 µM
[1] = system: RAW-Dual (murine macrophage reporter line); assay: NF-kB reporter (SEAP) activity fold change vs agonist alone; higher = enhanced NF-kB activity
Outline: (§1)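 RAW-Dual murine macrophage reporter cells were seeded at 50 000 per well in 384-well plates and pre-incubated 1 hour at 37 °C with compound pin-transferred to 10 μM final. After 1 hour, a PRR agonist was added and cells incubated overnight. Supernatant NF-κB (SEAP, QUANTI-Blue, 620 nm absorbance) and IRF (Lucia luciferase, QUANTI-Luc, luminescence) signals were divided by the mean agonist-only control on the same plate to give fold change. Two replicate plates were averaged, with errors by propagation.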

[2] = system: RAW-Dual (murine macrophage reporter line); assay: IRF reporter (Lucia luciferase) activity fold change vs agonist alone; higher = enhanced IRF activity
Outline: as §1

[3] = system: RAW-Dual (murine macrophage reporter line); assay: viability score (confluency relative to resting cells, overnight) (fraction); higher = more viable, active = viable (0.7 or more)
Outline: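 RAW-Dual macrophages in 384-well plates were treated overnight with compound at 10 μM final. IncuCyte imaging recorded confluency, and IncuCyte software built two confluency masks across every imaged well. The viability score expresses confluency relative to resting cells and was judged against a cutoff, which a compound met only if both masks exceeded 70% of resting cells.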

[4] = agonist: CpG ODN 1826 0.5 ug/mL

Structure (SMILES)	NF-kB reporter [1, 4]	NF-kB reporter ([1]; agonist: LPS 0.1 ug/mL)	NF-kB reporter ([1]; agonist: MPLA […])	IRF reporter ([2]; agonist: 3'3'-cGAMP 10 ug/mL)	IRF reporter ([2]; agonist: LPS 0.1 ug/mL)	IRF reporter ([2]; agonist: MPLA […])	viability score [3]
CCCOc1ccc(-c2ccc(-c3nc(Cc4ccc(OC)c(OC)c4)no3)cc2)cc1	0.763 ± 0.062	0.972 ± 0.046	1.04 ± 0.097	0.978 ± 0.048	1.08 ± 0.063	1.12 ± 0.12	1.01 (active)
CN1CC(O)C2=C/C(=N/NC(N)=O)C(=O)C=C21 (centres undefined)	0.855 ± 0.048	1 ± 0.084	0.927 ± 0.065	0.99 ± 0.046	1.09 ± 0.18	1.24 ± 0.44	0.665 (inactive)
NC(=O)CCC(N)C(=O)O (centres undefined)	1.13 ± 0.32	0.935 ± 0.051	1.03 ± 0.1	0.883 ± 0.049	1.1 ± 0.16	0.999 ± 0.097	0.997 (active)
CN1CCN(CCCN2c3ccccc3Sc3ccc(C(F)(F)F)cc32)CC1.Cl.Cl	0.958 ± 0.043	1.03 ± 0.11	1.3 ± 0.11	0.788 ± 0.056	1.12 ± 0.22	1.22 ± 0.39	1.02 (active)
O=C(COc1ccc2ccccc2c1)NCC#CCN1CCCCC1	0.854 ± 0.036	0.981 ± 0.078	1.07 ± 0.064	1 ± 0.048	1.27 ± 0.29	1.48 ± 0.49	0.956 (active)
CCN(CC)CCOCCOC(=O)C1(c2ccccc2)CCCC1 [Prestw-387]	0.668 ± 0.12	1.14 ± 0.12	0.993 ± 0.12	0.684 ± 0.019	1.03 ± 0.12	1.11 ± 0.19	0.993 (active)
COc1c(Cl)cc(C(=O)Nc2cccc(NC(=O)c3ccco3)c2)cc1Cl	1.15 ± 0.098	1.01 ± 0.056	0.682 ± 0.043	0.858 ± 0.022	1.1 ± 0.11	0.956 ± 0.29	1.01 (active)
O=C(NCCc1cn2ccccc2n1)c1ccccc1Br	0.964 ± 0.069	0.943 ± 0.12	1.03 ± 0.056	1 ± 0.048	1.2 ± 0.25	1.24 ± 0.32	0.975 (active)
CC(C)(C)n1cnc2cc(N=Cc3ccc(Cl)cc3)ccc21	1.21 ± 0.14	1.01 ± 0.12	1.4 ± 0.055	0.888 ± 0.059	0.805 ± 0.048	0.996 ± 0.1	1 (active)
Cl.Nc1c(Br)cc(Br)cc1CNC1CCC(O)CC1 (centres undefined)	0.911 ± 0.074	0.95 ± 0.1	1.04 ± 0.03	0.908 ± 0.065	0.94 ± 0.096	0.999 ± 0.079	0.998 (active)
O=C(C1COCC(=O)N1Cc1ccccc1)N1CCN(c2cccc(Cl)c2)CC1 (centres undefined)	1.01 ± 0.05	1.09 ± 0.089	1.08 ± 0.064	1.01 ± 0.051	1.24 ± 0.075	1.29 ± 0.11	1.01 (active)
Cc1cc(OCC(O)Cn2cnc3ccccc32)ccc1Cl (centres undefined)	1.05 ± 0.06	1.1 ± 0.084	1.14 ± 0.082	0.913 ± 0.035	0.9 ± 0.086	0.685 ± 0.12	0.906 (active)
CC(=O)n1cc(C=C(C)[N+](=O)[O-])c2ccccc21	1.07 ± 0.091	0.607 ± 0.079	0.419 ± 0.055	0.445 ± 0.015	0.297 ± 0.11	0.183 ± 0.067	0.861 (active)
CCC(C)(C)C(=O)O[C@H]1C[C@@H](C)C=C2C=C[C@H](C)[C@H](CC[C@@H]3C[C@@H](O)CC(=O)O3)[C@H]21	2.33 ± 0.12	1.54 ± 0.13	1.82 ± 0.084	0.599 ± 0.061	0.747 ± 0.062	0.639 ± 0.17	0.219 (inactive)
CC(C)Sc1ccc(CC(=O)N2C3C=CCC2CC3)cc1 (centres undefined)	0.963 ± 0.12	1.03 ± 0.082	1.08 ± 0.1	1 ± 0.1	1.43 ± 0.11	1.38 ± 0.24	0.877 (active)
O=C(CSc1nc(-c2ccccc2)c(-c2ccccc2)[nH]1)N1CCOCC1	1.05 ± 0.32	1.08 ± 0.16	1.05 ± 0.1	0.897 ± 0.032	1.28 ± 0.17	1.32 ± 0.17	0.996 (active)
CC1(C)COC(=O)C1=NNc1ccc([N+](=O)[O-])cc1	1.02 ± 0.1	1.09 ± 0.073	1.03 ± 0.039	1.03 ± 0.21	1.05 ± 0.13	1.18 ± 0.1	0.998 (active)
COc1ccc(OC)c(S(=O)(=O)N2CCC(Oc3nc4c(C)cccc4s3)CC2)c1	0.687 ± 0.039	0.889 ± 0.092	1.02 ± 0.072	0.741 ± 0.042	1.15 ± 0.26	1.41 ± 0.57	0.908 (active)
Cc1ccc(OCCCOc2cccc3cccnc23)c(Br)c1	0.998 ± 0.071	1.01 ± 0.078	1.01 ± 0.027	0.829 ± 0.053	0.935 ± 0.13	0.981 ± 0.21	0.998 (active)
NC(=O)c1ncn(C2OC(CO)C(O)C2O)n1 (centres undefined)	1.17 ± 0.089	1.16 ± 0.058	1.04 ± 0.03	1.02 ± 0.075	0.951 ± 0.11	0.922 ± 0.072	0.999 (active)
COc1ccc(C=NN2CCN(C)CC2)c(OC)c1	0.84 ± 0.065	0.95 ± 0.047	1.04 ± 0.09	0.914 ± 0.056	1.25 ± 0.08	1.33 ± 0.11	1.01 (active)
CCCC1=NN2C(=N)C(=Cc3ccc(OCc4ccc(F)cc4)c(OCC)c3)C(=O)N=C2S1	0.992 ± 0.1	1.03 ± 0.057	0.97 ± 0.084	0.965 ± 0.04	1.59 ± 0.17	1.19 ± 0.073	1.01 (active)
CN1CCN(C(=O)CN2C(=O)c3cccc4cccc(c34)C2=O)CC1	0.881 ± 0.082	0.981 ± 0.061	0.88 ± 0.091	0.971 ± 0.026	1.21 ± 0.19	0.967 ± 0.26	1.01 (active)
O=C1CCCc2[nH]ccc21	1.03 ± 0.12	1.03 ± 0.11	1.01 ± 0.092	1.02 ± 0.084	1.04 ± 0.094	0.998 ± 0.21	0.999 (active)
O=S(=O)(N=Cc1c(O)ccc2ccccc12)c1cccs1	1.05 ± 0.23	1 ± 0.079	0.876 ± 0.12	0.74 ± 0.022	0.988 ± 0.15	0.992 ± 0.2	0.999 (active)
CCC1SC(=NN=Cc2cccc3ccccc23)NC1=O (centres undefined)	1.08 ± 0.14	0.974 ± 0.087	0.972 ± 0.044	0.92 ± 0.034	1.01 ± 0.085	0.974 ± 0.2	1 (active)
O=C(CC1CC1)N1CCN(c2cc(C(F)(F)F)ncn2)CC1	0.929 ± 0.04	0.963 ± 0.081	1.29 ± 0.13	1.04 ± 0.091	1.04 ± 0.18	1.01 ± 0.43	1.01 (active)
